Results taken from PubChem BioAssay AID1159580 (chemical genetic matrix, 2015).
Values joined by “and” are separate entries in the source; they are usually repeats but may differ in a detail not shown here. Equal values may be shown once. About 2,000 (36%) of roughly 5,500 compounds were called active. About 18% were inconclusive and are not listed. Rule as the data show it: active = normalized growth mostly below about 0.91 (no sharp cut-off); inconclusive = no clear call, values can overlap the other calls; inactive = mostly above about 0.92. The list shows a part of the results.

Assay: chemical genetic growth profiling, strain panel (AID 1159580);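 also: tested at 20 µM; growth read once vehicle control cultures reached saturation at 30 °C; 1 = growth at the plate median or of vehicle wells; lower values mean less growth of the strain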
Settings: growth OD

Measured: normalized growth

CN(C)C(=O)Oc1ccc[n+](C)c1
inactive: S. cerevisiae deletion strains, locus YJR075W, strain HOC1, active compounds read low 1 | S. cerevisiae deletion strains, locus YKL009W, strain mrt4, active compounds read low 1.01 | S. cerevisiae deletion strains, locus YKL068W, active compounds read low 1.02 | S. cerevisiae deletion strains, locus YKL085W, strain MDH1 (second series), active compounds read low 1.01 | S. cerevisiae deletion strains, locus YKL085W, strain MDH1, active compounds read low 1.01 | S. cerevisiae deletion strains, locus YKL160W, strain elf1, active compounds read low 1 | S. cerevisiae deletion strains, locus YKL190W, strain CNB1, active compounds read low 1.02 | S. cerevisiae deletion strains, locus YKR001C, strain vps1, active compounds read low 1.01 | S. cerevisiae deletion strains, locus YKR026C, strain gcn3, active compounds read low 1.01 | S. cerevisiae deletion strains, locus YKR091W, strain srl3, active compounds read low 0.997 | S. cerevisiae deletion strains, locus YLL001W, strain dnm1, active compounds read low 0.996 | S. cerevisiae deletion strains, locus YLL026W, active compounds read low 0.999 | S. cerevisiae deletion strains, locus YLL041C, strain sdh2, active compounds read low 1 | S. cerevisiae deletion strains, locus YLR027C, strain aat2, active compounds read low 0.999 | S. cerevisiae deletion strains, locus YLR039C, strain RIC1, active compounds read low 1.05 | S. cerevisiae deletion strains, locus YLR058C, strain SHM2, active compounds read low 1.03 | S. cerevisiae deletion strains, locus YLR102C, strain apc9, active compounds read low 1.01 | S. cerevisiae deletion strains, locus YLR113W, strain HOG1, active compounds read low 1.05 | S. cerevisiae deletion strains, locus YLR221C, strain rsa3, active compounds read low 0.997 | S. cerevisiae deletion strains, locus YLR258W, strain gsy2, active compounds read low 1 | S. cerevisiae deletion strains, locus YLR262C, strain YPT6 (second series), active compounds read low 1.01 | S. cerevisiae deletion strains, locus YLR262C, strain YPT6, active compounds read low 1.06 | S. cerevisiae deletion strains, locus YLR268W, strain sec22, active compounds read low 1.01 | S. cerevisiae deletion strains, locus YLR320W, strain mms22, active compounds read low 1.01 | S. cerevisiae deletion strains, locus YLR330W, strain CHS5, active compounds read low 1.01 | S. cerevisiae deletion strains, locus YLR342W, strain FKS1 (second series), active compounds read low 1.06 | S. cerevisiae deletion strains, locus YLR342W, strain FKS1, active compounds read low 1.01 | S. cerevisiae deletion strains, locus YLR357W, strain rsc2, active compounds read low 1 | S. cerevisiae deletion strains, locus YLR370C, strain arc18, active compounds read low 1.01 | S. cerevisiae deletion strains, locus YLR371W, strain rom2, active compounds read low 1.01 | S. cerevisiae deletion strains, locus YLR384C, strain iki3, active compounds read low 1.01 | S. cerevisiae deletion strains, locus YLR418C, strain cdc73, active compounds read low 1.03 | S. cerevisiae deletion strains, locus YML016C, strain PPZ1, active compounds read low 1.01 | S. cerevisiae deletion strains, locus YML032C, strain rad52, active compounds read low 1.01 | S. cerevisiae deletion strains, locus YML120C, strain ndi1, active compounds read low 1 | S. cerevisiae deletion strains, locus YML124C, strain tub3, active compounds read low 1.04 | S. cerevisiae deletion strains, locus YMR058W, strain fet3, active compounds read low 0.994 | S. cerevisiae deletion strains, locus YMR078C, strain ctf18, active compounds read low 1.01 | S. cerevisiae deletion strains, locus YMR125W, strain sto1, active compounds read low 1 | S. cerevisiae deletion strains, locus YMR129W, active compounds read low 1 | S. cerevisiae deletion strains, locus YMR205C, strain PFK2, active compounds read low 1.02 | S. cerevisiae deletion strains, locus YMR223W, strain ubp8, active compounds read low 1.05 | S. cerevisiae deletion strains, locus YMR231W, strain pep5, active compounds read low 1 | S. cerevisiae deletion strains, locus YMR263W, strain SAP30, active compounds read low 1.01 | S. cerevisiae deletion strains, locus YMR307W, strain GAS1, active compounds read low 1.04 | S. cerevisiae deletion strains, locus YNL067W, strain RPL9B, active compounds read low 1.01 | S. cerevisiae deletion strains, locus YNL071W, strain lat1, active compounds read low 1 | S. cerevisiae deletion strains, locus YNL153C, strain GIM3, active compounds read low 0.986 | S. cerevisiae deletion strains, locus YNL175C, strain NOP13, active compounds read low 0.972 | S. cerevisiae deletion strains, locus YNL183C, strain NPR1, active compounds read low 0.981 | S. cerevisiae deletion strains, locus YNL197C, strain WHI3, active compounds read low 0.961 | S. cerevisiae deletion strains, locus YNL209W, strain ssb2, active compounds read low 1 | S. cerevisiae deletion strains, locus YNL224C, strain SQS1, active compounds read low 0.982 | S. cerevisiae deletion strains, locus YNL233W, strain BNI4, active compounds read low 1 | S. cerevisiae deletion strains, locus YNL248C, strain rpa49, active compounds read low 0.996 | S. cerevisiae deletion strains, locus YNL250W, strain rad50, active compounds read low 1.02 | S. cerevisiae deletion strains, locus YNL271C, strain bni1, active compounds read low 1.02 | S. cerevisiae deletion strains, locus YNL298W, strain CLA4, active compounds read low 1.02 | S. cerevisiae deletion strains, locus YNL307C, strain MCK1, active compounds read low 1.02 | S. cerevisiae deletion strains, locus YNL322C, strain KRE1 (second series), active compounds read low 1 | S. cerevisiae deletion strains, locus YNR049C, strain mso1, active compounds read low 1 | S. cerevisiae deletion strains, locus YNR052C, strain pop2, active compounds read low 1.02 | S. cerevisiae deletion strains, locus YOL006C, strain TOP1, active compounds read low 0.966 | S. cerevisiae deletion strains, locus YOL012C, strain htz1 0.894 | S. cerevisiae deletion strains, locus YOL147C, strain pex11, active compounds read low 1.02 | S. cerevisiae deletion strains, locus YOR001W, strain rrp6, active compounds read low 0.985 | S. cerevisiae deletion strains, locus YOR061W, strain CKA2, active compounds read low 1.02 | S. cerevisiae deletion strains, locus YOR069W, strain VPS5, active compounds read low 1.02 | S. cerevisiae deletion strains, locus YOR070C, strain gyp1, active compounds read low 1 | S. cerevisiae deletion strains, locus YOR080W, strain dia2, active compounds read low 1.03 | S. cerevisiae deletion strains, locus YOR083W, strain WHI5 (second series), active compounds read low 0.968 | S. cerevisiae deletion strains, locus YOR083W, strain WHI5, active compounds read low 0.999 | S. cerevisiae deletion strains, locus YOR106W, strain vam3, active compounds read low 1 | S. cerevisiae deletion strains, locus YOR136W, strain idh2, active compounds read low 1.02 | S. cerevisiae deletion strains, locus YOR144C, strain elg1, active compounds read low 1.01 | S. cerevisiae deletion strains, locus YOR184W, strain ser1, active compounds read low 1.01 | S. cerevisiae deletion strains, locus YOR231W, strain MKK1, active compounds read low 1.03 | S. cerevisiae deletion strains, locus YOR265W, strain rbl2, active compounds read low 1.01 | S. cerevisiae deletion strains, locus YOR270C, strain vph1, active compounds read low 0.993 | S. cerevisiae deletion strains, locus YOR290C, strain snf2, active compounds read low 1 | S. cerevisiae deletion strains, locus YOR316C, strain cot1, active compounds read low 1.02 | S. cerevisiae deletion strains, locus YPL051W, strain arl3, active compounds read low 1 | S. cerevisiae deletion strains, locus YPL055C, strain LGE1, active compounds read low 1 and 1.04 | S. cerevisiae deletion strains, locus YPL078C, strain atp4, active compounds read low 0.999 | S. cerevisiae deletion strains, locus YPL106C, strain sse1, active compounds read low 1.01 | S. cerevisiae deletion strains, locus YPL240C, strain hsp82, active compounds read low 1 | S. cerevisiae deletion strains, locus YPL241C, strain CIN2, active compounds read low 0.991 | S. cerevisiae deletion strains, locus YPL256C, strain CLN2, active compounds read low 1 | S. cerevisiae deletion strains, locus YPR119W, strain clb2, active compounds read low 1.01 | S. cerevisiae deletion strains, locus YPR141C, strain kar3, active compounds read low 1.02 | S. cerevisiae deletion strains, locus YPR163C, strain tif3, active compounds read low 1.02 | S. cerevisiae deletion strains, locus YPR167C, strain met16, active compounds read low 1.01 | S. cerevisiae deletion strains, strain wtn01, active compounds read low 1.01 | S. cerevisiae strains, strain wild type, active compounds read low 1.02
